Screens as filed in PubChem BioAssay.
Shown are actives, neighbours in structure and some others; about 19% of the full set was active somewhere.
TDP1 cell CPT – growth inhibition of DT40 Tdp1-/-;hTDP1 cells with camptothecin (screen for TDP1 inhibitors); chicken DT40 Tdp1-/-;hTDP1 cells + 20 nM CPT, ATP luminescence, 48 h; Potency, µM (titrated, usually from 46.2 µM), hits mostly inhibitors; hit rate 12% among 420,000; also: nearly all actives have a fitted effect of over 55% in size
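Chicken DT40 Tdp1-/- cells stably complemented with human TDP1 were seeded at 400 cells/well in medium containing 20 nM camptothecin, exposed to pin-transferred compounds, and grown at 37 °C for at least 48 hr. Viability was read as ATP luminescence.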
HT1080-NT tox – kills 2HG-producing HT-1080-NT fibrosarcoma cells; AID 686970; Potency, µM (highest dose often 46.1 µM), usual class: cytotoxic; hit rate 1.6% among 360,000; HT-1080-NT fibrosarcoma viability, CellTiter-Glo ATP luminescence, 48 h;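 also: NT is the 2HG producing partner of a matched IDH1 knockdown line; nearly all actives have a fitted effect of over 55% in size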
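Compounds were tested in concentration-response format on HT-1080-NT cells for 48 hours at 37 degrees C. Cell viability came from CellTiter-Glo luminescence; curves were classified by r2, response magnitude and activity.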
IL-1B inflam inh – inflammasome signaling inhibition, IL-1 beta readout. activity change, % at 57.5 µM. AID 743279. THP-1 LPS/ATP IL-1B secretion, AlphaLISA, 16 h; hits give low values. hit rate 4.7% among 360,000; in the data active = activity change below about -50%; inconclusive = mostly about -30% to -49%
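THP-1 cells pretreated 1 hr with compounds (up to 57.5 uM final), then stimulated with LPS (250 ng/mL final) plus ATP (1.25 mM final); secreted IL-1B measured by AlphaLISA after 16 hr, decreased signal indicating inhibition.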
HT1080 IDH1KD tx – kills HT-1080 cells with IDH1 knockdown | Potency, µM (titrated, usually from 46.1 µM), actives largely listed as cytotoxic | hit rate 2% among 360,000 | HT-1080 IDH1 knockdown viability, ATP luminescence, 48 h
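Assay cells: HT-1080 with IDH1 knockdown, 750 per well, RPMI/5% FBS. Exposure: 48 h at 37 °C following 2 h pre-incubation. Read: CellTiter-Glo luminescence; fitted concentration-response, curve class assigned.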
DT40 TDP1 no CPT – qHTS for Inhibitors of human tyrosyl-DNA phosphodiesterase 1 (TDP1): qHTS in cells in absence of CPT; Potency, µM (top dose mostly 46.2 µM), most hits filed as inhibitors; hit rate 15% among 420,000; DT40 Tdp1-/- hTDP1 cells, no CPT, ATP luminescence, 48 h; AID 686978, 2013; also: nearly all actives have a fitted effect of over 55% in size
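Seeded 400 DT40-hTDP1 cells/well (vehicle DMSO, no 20 nM CPT); pinned compounds; ≥48 hr at 37 °C; CellTiter-Glo luminescence as viability measure.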
Of the large screens only hits and unclear results are named; the others gave an inactive call. Unless noted, calls follow the shape of the dose curve; as a rule, active = well fitted curve in the direction sought with a large enough effect; inconclusive = small, poorly fitted or top-dose-only effect, or another doubt; inactive = no such curve, though single readings can be large; an effect the other way counts as inactive or inconclusive.

O=C(O)c1ccc(/C=N/N2CCN(Cc3ccccc3)CC2)cc1	none
O=C(NCCCn1ccnc1)c1ccc(N2CCCCCC2)c([N+](=O)[O-])c1	TDP1 cell CPT 18.4µM, HT1080-NT tox 23.1µM, HT1080 IDH1KD tx 5.8µM, DT40 TDP1 no CPT inconclusive
CCCn1c(C)cc(=O)c2cc(NC(=O)c3ccccn3)ccc21	TDP1 cell CPT inconclusive, DT40 TDP1 no CPT 14.6µM
Cc1cccc(-c2cnc3cccnn23)c1	TDP1 cell CPT inconclusive, DT40 TDP1 no CPT inconclusive
CCCOc1ccccc1C(=O)Nc1nc2c(s1)CCCC2	TDP1 cell CPT 21µM, DT40 TDP1 no CPT 18µM (no result: HT1080-NT tox, IL-1B inflam inh, HT1080 IDH1KD tx)
COc1ccc(S(=O)(=O)N2CCCOC2CNC(=O)C(=O)NCCCN2CCOCC2)cc1C (stereo not drawn)	none
N=c1c2c(-c3ccccc3)c(-c3ccccc3)n(Cc3ccco3)c2ncn1Cc1ccccc1	none
CSc1ccc(CSCC(=O)N2CCN(S(=O)(=O)c3ccc(C)cc3C)CC2)cc1	TDP1 cell CPT 26µM, DT40 TDP1 no CPT inconclusive
O=C(Nc1ccc2oc(-c3ccncc3)nc2c1)c1cccs1	none
Cc1cc(C)cc(NS(=O)(=O)c2ccc3[nH]cc(C(=O)N4CCCCCC4)c(=O)c3c2)c1	none (no result: HT1080-NT tox, IL-1B inflam inh, HT1080 IDH1KD tx)
O=C(COC(=O)c1cc(-c2ccccc2)nc2ccccc12)Nc1ccc2c(c1)OCO2	none
CCC(c1nc2ccccc2[nH]1)n1c(=O)c(-c2cccnc2)nc2ccccc21 (stereo not drawn)	none
CN1CCN(c2ncnc3ccc(-c4ccoc4)cc23)CC1	TDP1 cell CPT 12µM, DT40 TDP1 no CPT 23µM (no result: HT1080-NT tox, IL-1B inflam inh, HT1080 IDH1KD tx)
CC(NCC(O)COCCC12CC3CC(CC(C3)C1)C2)c1ccccc1 (stereo not drawn)	TDP1 cell CPT 6.51µM, HT1080-NT tox inconclusive, IL-1B inflam inh -98.4, HT1080 IDH1KD tx inconclusive, DT40 TDP1 no CPT 14.6µM
Oc1ccc2ccccc2c1CN1CCN(C/C=C/c2ccccc2)CC1	IL-1B inflam inh -76.7
Oc1ccc(/C=N/Nc2cc(N3CCCC3)nc(N3CCCC3)n2)cc1	TDP1 cell CPT inconclusive, HT1080-NT tox inconclusive, IL-1B inflam inh -101.1, DT40 TDP1 no CPT inconclusive
Cc1ccc(NC(=O)CN2C(=O)NC3(CCc4ccccc43)C2=O)cc1S(=O)(=O)N1CCCCC1 (stereo not drawn)	TDP1 cell CPT inconclusive, DT40 TDP1 no CPT inconclusive
COc1ccccc1OCCCN1C(=O)C(=O)c2cccc(C)c21	TDP1 cell CPT 4.6µM, DT40 TDP1 no CPT 1.5µM
CN(C)C(=O)CCc1ccc2c3c([nH]c2c1)[C@]1(C)[C@@H](C(=O)N2CCOCC2)C[C@H](CC(=O)NCc2cccc(C(F)(F)F)c2)C(=O)N1CC3	TDP1 cell CPT 16µM, DT40 TDP1 no CPT inconclusive
CC(=O)NC(c1ccccc1)c1nc(-c2ccc3ccccc3c2)cs1 (stereo not drawn)	TDP1 cell CPT 16.4µM, DT40 TDP1 no CPT inconclusive
COc1ccc(/C=N/N=C2\SC(CC(=O)O)C(=O)N2c2ccccc2)c(OC)c1 (stereo not drawn)	HT1080-NT tox inconclusive
COc1cc(C23CCCN(CCC(C(C)(C)C)C2)C32OCCO2)cc(OC)c1OC (stereo not drawn)	TDP1 cell CPT inconclusive, DT40 TDP1 no CPT 23.1µM
COc1cc2[nH]c(=O)n(CCCC(=O)N3CCN(c4cccc(C(F)(F)F)c4)CC3)c(=O)c2cc1OC	TDP1 cell CPT 4.6µM, DT40 TDP1 no CPT 2.3µM (no result: HT1080-NT tox, IL-1B inflam inh, HT1080 IDH1KD tx)
COc1cc(OC)cc(C(=O)NCC2CCCN(C(=O)c3csc(C)n3)C2)c1 (stereo not drawn)	none
O=C(CN1CCN(C(=O)CCC(=O)N2CCC(c3ccccc3)=N2)CC1)Nc1ccc(F)cc1	TDP1 cell CPT inconclusive, DT40 TDP1 no CPT 23µM
CNc1nc(N/N=C/c2cc([N+](=O)[O-])ccc2F)nc(Nc2ccccc2)n1	TDP1 cell CPT 13µM, IL-1B inflam inh -96.6, DT40 TDP1 no CPT 7.31µM
CCCCCNC(=O)c1cc(S(=O)(=O)N2CCCCC2)ccc1F	none
CC(Sc1nc(N2CCOCC2)nc(N2CCOCC2)n1)C(=O)Nc1ccccc1 (stereo not drawn)	TDP1 cell CPT inconclusive
